Laboratory results as given in the supplement of paper PMC11732987, “Enantioselective OTUD7B fragment discovery through chemoproteomics screening and high-throughput optimisation” (Communications Chemistry, 2025).

Experiments:
Assay in all cases: log2 ratio of Biotin-Ahx-Ub-VS probe labelling (fragment/DMSO); higher = less target engagement (more negative = stronger competition), active = hit call of the paper (q ≤ 0.05, log2 ratio ≤ -1)
Settings in all cases: compound concentration: 200 uM; treatment time: 3 h
OTUD6B = biological target: T1, OTUD6B (UniProt Q8N6M0)
T1 sequence (whole entry): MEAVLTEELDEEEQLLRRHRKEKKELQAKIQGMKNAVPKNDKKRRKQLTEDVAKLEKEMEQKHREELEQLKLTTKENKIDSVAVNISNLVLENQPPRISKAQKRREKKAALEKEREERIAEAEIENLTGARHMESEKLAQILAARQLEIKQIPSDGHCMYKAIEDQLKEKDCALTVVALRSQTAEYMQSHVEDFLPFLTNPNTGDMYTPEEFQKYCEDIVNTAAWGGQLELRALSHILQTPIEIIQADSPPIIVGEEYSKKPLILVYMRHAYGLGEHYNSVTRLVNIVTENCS
Procedure, shortened: (§1)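 HEK293T lysate in Tris/CHAPS/IGEPAL buffer with protease inhibitors (495 µg per sample) was given fragment at 200 µM or vehicle for 3 h, in triplicate. It then received Biotin-Ahx-Ub-VS at 0.5 µM final for 1 h. Labelled DUBs were NeutrAvidin-enriched, digested with LysC and trypsin, and run by diaPASEF LC-MS/MS. Values are average log2 fragment/vehicle ratios by unpaired t-test on global-median-normalised Spectronaut quantities of proteins with ≥2 unique peptides.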

OTUD7B = biological target: T2, OTUD7B (UniProt Q6GQQ9)
T2 sequence (whole entry): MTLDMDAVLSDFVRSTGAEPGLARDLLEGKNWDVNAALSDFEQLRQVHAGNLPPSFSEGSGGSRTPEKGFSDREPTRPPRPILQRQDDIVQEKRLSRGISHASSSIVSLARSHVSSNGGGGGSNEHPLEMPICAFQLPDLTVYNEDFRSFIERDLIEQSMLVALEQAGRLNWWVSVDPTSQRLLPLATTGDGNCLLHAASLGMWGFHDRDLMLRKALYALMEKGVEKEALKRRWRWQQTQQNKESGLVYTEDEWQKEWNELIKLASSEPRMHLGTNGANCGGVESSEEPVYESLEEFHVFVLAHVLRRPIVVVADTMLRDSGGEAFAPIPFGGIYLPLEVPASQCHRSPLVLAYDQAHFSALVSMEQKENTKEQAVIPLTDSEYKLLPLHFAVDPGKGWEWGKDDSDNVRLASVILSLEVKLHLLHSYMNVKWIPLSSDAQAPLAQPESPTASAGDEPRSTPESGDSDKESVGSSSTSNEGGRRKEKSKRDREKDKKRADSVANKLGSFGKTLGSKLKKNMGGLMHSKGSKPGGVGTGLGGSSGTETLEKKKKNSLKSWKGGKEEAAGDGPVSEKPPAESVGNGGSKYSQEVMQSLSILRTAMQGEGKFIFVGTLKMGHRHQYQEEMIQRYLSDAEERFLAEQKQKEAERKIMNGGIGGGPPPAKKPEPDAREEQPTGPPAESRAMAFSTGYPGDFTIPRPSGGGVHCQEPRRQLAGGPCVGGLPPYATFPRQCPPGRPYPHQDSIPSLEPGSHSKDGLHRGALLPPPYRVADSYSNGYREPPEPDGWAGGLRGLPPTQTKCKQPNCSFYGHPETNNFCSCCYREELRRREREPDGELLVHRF
Procedure, shortened: as §1

PRPF8 = PRPF8 (UniProt Q6P2Q9)
Procedure, shortened: as §1

PSMD7 = biological target: T3, PSMD7 (UniProt P51665)
T3 sequence (whole entry): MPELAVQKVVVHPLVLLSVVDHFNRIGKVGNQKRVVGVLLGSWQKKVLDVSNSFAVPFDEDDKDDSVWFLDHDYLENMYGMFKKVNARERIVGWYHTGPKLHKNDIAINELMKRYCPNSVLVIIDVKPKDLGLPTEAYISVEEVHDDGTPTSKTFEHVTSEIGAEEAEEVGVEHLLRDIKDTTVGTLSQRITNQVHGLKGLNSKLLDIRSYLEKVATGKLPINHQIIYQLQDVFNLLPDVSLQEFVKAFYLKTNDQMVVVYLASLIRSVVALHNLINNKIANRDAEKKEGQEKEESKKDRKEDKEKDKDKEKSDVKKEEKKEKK
Procedure, shortened: as §1

UCHL1 = UCHL1 (UniProt P09936)
Procedure, shortened: as §1

UCHL3 = biological target: T4, UCHL3 (UniProt P15374)
T4 sequence (whole entry): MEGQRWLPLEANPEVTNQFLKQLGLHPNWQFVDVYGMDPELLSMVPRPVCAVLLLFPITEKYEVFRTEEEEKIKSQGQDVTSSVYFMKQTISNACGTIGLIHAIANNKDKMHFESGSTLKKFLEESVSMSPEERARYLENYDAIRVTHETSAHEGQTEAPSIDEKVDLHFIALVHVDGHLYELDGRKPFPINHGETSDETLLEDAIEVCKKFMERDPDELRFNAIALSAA
Procedure, shortened: as §1

UCHL5 = biological target: T5, UCHL5 (UniProt Q9Y5K5)
T5 sequence (whole entry): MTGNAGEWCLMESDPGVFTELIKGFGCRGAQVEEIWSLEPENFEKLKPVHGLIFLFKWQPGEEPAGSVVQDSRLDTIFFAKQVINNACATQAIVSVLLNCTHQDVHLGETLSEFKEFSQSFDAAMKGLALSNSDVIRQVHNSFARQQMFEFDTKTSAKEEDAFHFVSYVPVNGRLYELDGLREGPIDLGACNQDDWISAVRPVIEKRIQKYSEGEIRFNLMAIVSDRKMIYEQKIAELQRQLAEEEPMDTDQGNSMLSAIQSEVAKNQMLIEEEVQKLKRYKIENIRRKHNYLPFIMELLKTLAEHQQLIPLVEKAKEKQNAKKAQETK
Procedure, shortened: as §1

USP10 = USP10 (UniProt Q14694)
Procedure, shortened: as §1

USP15 = biological target: T6, USP15 (UniProt Q9Y4E8)
T6 sequence (whole entry): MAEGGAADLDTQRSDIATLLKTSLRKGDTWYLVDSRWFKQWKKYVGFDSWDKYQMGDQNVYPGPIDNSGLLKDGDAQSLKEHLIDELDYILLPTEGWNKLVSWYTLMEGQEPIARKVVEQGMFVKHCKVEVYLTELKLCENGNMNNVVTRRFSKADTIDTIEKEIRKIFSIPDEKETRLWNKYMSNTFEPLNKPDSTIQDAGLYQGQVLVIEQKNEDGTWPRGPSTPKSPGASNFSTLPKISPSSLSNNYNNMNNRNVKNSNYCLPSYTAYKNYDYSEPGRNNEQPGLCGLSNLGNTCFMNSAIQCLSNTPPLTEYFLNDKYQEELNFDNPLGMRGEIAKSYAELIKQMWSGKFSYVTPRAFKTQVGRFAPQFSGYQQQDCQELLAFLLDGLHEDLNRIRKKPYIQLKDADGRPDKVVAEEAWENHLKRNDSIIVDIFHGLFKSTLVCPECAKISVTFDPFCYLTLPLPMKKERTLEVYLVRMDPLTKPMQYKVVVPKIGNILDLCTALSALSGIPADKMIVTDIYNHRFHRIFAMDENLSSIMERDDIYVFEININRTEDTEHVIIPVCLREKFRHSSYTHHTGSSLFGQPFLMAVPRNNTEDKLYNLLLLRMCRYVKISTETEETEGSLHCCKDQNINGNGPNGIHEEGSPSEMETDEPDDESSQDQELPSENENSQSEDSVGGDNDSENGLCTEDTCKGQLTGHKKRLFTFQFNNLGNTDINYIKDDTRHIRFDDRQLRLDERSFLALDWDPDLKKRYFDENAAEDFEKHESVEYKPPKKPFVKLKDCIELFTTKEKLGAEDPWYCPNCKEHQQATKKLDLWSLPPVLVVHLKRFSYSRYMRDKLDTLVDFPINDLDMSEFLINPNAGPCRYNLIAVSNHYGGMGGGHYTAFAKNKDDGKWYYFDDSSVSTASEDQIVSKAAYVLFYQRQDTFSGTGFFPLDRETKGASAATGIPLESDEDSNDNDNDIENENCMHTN
Procedure, shortened: as §1

USP16 = USP16 (UniProt Q9Y5T5)
Procedure, shortened: as §1

Measured: log2 ratio of Biotin-Ahx-Ub-VS probe labelling

Chain of USP16 (Q9Y5T5 whole entry, looked up): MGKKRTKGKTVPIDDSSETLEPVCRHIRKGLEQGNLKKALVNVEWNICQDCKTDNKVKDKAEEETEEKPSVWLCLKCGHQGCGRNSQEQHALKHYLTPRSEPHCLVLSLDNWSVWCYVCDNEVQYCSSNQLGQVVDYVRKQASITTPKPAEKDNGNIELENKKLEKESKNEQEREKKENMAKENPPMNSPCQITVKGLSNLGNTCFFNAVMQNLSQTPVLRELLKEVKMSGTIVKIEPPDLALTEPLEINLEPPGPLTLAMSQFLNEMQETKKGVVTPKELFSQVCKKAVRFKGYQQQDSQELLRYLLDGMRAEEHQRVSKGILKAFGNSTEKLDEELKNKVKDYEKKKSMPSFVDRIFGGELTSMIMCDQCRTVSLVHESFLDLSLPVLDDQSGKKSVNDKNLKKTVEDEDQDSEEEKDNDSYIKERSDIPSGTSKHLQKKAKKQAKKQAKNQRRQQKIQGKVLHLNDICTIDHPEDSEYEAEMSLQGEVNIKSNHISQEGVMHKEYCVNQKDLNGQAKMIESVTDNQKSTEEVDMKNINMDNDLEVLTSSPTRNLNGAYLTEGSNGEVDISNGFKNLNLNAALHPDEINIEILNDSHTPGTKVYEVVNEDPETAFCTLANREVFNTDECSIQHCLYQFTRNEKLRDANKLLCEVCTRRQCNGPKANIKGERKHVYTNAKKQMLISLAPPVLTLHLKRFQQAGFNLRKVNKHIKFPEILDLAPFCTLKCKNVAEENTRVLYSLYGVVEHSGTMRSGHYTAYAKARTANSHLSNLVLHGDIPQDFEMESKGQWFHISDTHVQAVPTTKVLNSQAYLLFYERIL
Chain of UCHL1 (P09936 whole entry, looked up): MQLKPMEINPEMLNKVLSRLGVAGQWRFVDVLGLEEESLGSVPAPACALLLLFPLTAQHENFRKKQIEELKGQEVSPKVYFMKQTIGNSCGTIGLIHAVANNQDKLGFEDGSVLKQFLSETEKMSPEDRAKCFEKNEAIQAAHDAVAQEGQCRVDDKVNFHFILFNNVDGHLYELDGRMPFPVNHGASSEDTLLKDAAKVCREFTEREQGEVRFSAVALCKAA
Chain of USP10 (Q14694 whole entry): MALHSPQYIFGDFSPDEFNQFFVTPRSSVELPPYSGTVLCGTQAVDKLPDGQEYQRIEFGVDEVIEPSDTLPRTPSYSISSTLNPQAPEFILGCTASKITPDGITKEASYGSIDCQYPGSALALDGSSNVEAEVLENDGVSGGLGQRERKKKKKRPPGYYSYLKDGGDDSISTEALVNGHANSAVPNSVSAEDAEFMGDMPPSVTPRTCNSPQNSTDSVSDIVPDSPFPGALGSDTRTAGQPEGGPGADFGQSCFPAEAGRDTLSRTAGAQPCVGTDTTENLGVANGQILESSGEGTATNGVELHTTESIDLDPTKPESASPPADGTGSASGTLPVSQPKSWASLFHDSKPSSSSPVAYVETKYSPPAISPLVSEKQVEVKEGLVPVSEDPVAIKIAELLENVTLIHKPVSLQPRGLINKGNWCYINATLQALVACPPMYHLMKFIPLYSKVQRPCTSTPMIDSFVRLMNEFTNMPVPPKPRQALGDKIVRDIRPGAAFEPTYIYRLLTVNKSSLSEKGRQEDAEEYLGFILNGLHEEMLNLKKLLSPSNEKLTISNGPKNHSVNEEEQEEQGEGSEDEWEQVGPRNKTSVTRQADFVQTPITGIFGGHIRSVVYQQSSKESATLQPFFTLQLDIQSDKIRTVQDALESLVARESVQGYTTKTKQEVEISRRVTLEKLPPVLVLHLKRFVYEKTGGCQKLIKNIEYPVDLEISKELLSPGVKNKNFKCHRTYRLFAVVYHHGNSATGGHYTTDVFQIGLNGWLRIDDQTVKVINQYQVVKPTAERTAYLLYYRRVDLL

Cl.O=C(CCl)N1CCc2ncncc2C1
inactive: OTUD6B -0.0834 | OTUD7B -0.487 | PRPF8 0.0782 | PSMD7 -0.0569 | UCHL1 -0.583 | UCHL3 0.176 | UCHL5 -0.176 | USP10 -0.322 | USP15 -0.514 | USP16 -0.106
